Results published in the supplement of paper PMC12282887.
± gives the standard deviation of the averaged measurements.

Legend:
Experiment in all cases: promoter activity interaction Z-score (Lux/OD deviation from empty-vector control); higher = stronger promoter induction by the compound
[1] = test system: E. coli BW25113 acrABp lux reporter
Outline: (§1)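 E. coli BW25113 (wild type or marA, soxS or rob deletion) carrying low-copy luxCDABE promoter reporters grew in 40 µl LB Lennox in 384-well plates at 37°C. Each compound was tested at four 1:2 dilutions in biological duplicates. OD600 and luminescence were read every 30 min for 12 h. Areas were taken over 0–8 h (wild type) or 1–9 h (mutants), and wells below 10% of median growth area were removed. The score is the Z-transformed residual of growth-normalised luminescence fitted against the empty-vector control.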

[2] = test system: E. coli BW25113 micFp lux reporter
Outline: as §1

[3] = test system: E. coli BW25113 ompFp lux reporter
Outline: as §1

[4] = test system: E. coli BW25113 robp lux reporter
Outline: as §1

[5] = test system: E. coli BW25113 soxSp lux reporter
Outline: as §1

[6] = test system: E. coli BW25113 tolCp lux reporter
Outline: as §1

[7] = 17.8 µg/ml, genetic background: wild type
[8] = 17.8 µg/ml, genetic background: ΔmarA
[9] = 17.8 µg/ml, genetic background: Δrob
[10] = 17.8 µg/ml, genetic background: ΔsoxS
[11] = 35.7 µg/ml, genetic background: wild type
[12] = 35.7 µg/ml, genetic background: ΔmarA
[13] = 35.7 µg/ml, genetic background: Δrob
[14] = 35.7 µg/ml, genetic background: ΔsoxS
[15] = 71.3 µg/ml, genetic background: wild type
[16] = 71.3 µg/ml, genetic background: ΔmarA
[17] = 71.3 µg/ml, genetic background: Δrob
[18] = 71.3 µg/ml, genetic background: ΔsoxS
[19] = 142.7 µg/ml, genetic background: wild type
[20] = 142.7 µg/ml, genetic background: ΔmarA
[21] = 142.7 µg/ml, genetic background: Δrob
[22] = 142.7 µg/ml, genetic background: ΔsoxS

## O=C(/C=C/C=C/c1ccc2c(c1)OCO2)N1CCCCC1 [Piperine]
[1]; [7]
  promoter activity interaction Z-score: 0.246 ± 0.24
[1]; [8]
  promoter activity interaction Z-score: 2.16 ± 0.78
[1]; [9]
  promoter activity interaction Z-score: -0.45 ± 0.37
[1]; [10]
  promoter activity interaction Z-score: -0.228 ± 0.025
[1]; [11]
  promoter activity interaction Z-score: -0.267 ± 0.27
[1]; [12]
  promoter activity interaction Z-score: -0.218 ± 0.58
[1]; [13]
  promoter activity interaction Z-score: -0.35 ± 0.11
[1]; [14]
  promoter activity interaction Z-score: -0.339 ± 0.26
[1]; [15]
  promoter activity interaction Z-score: 0.114 ± 0.35
[1]; [16]
  promoter activity interaction Z-score: 1.19 ± 0.28
[1]; [17]
  promoter activity interaction Z-score: -0.349 ± 0.35
[1]; [18]
  promoter activity interaction Z-score: -0.246 ± 0.6
[1]; [19]
  promoter activity interaction Z-score: -0.023 ± 0.22
[1]; [20]
  promoter activity interaction Z-score: 0.484 ± 0.7
[1]; [21]
  promoter activity interaction Z-score: -0.275 ± 0.24
[1]; [22]
  promoter activity interaction Z-score: 0.0345 ± 0.17
[2]; [7]
  promoter activity interaction Z-score: 0.0366 ± 0.31
[2]; [8]
  promoter activity interaction Z-score: -0.191 ± 0.14
[2]; [9]
  promoter activity interaction Z-score: 0.0158 ± 0.19
[2]; [10]
  promoter activity interaction Z-score: -0.381 ± 0.062
[2]; [11]
  promoter activity interaction Z-score: -0.332 ± 0.016
[2]; [12]
  promoter activity interaction Z-score: -0.0943 ± 0.12
[2]; [13]
  promoter activity interaction Z-score: 0.0827 ± 0.3
[2]; [14]
  promoter activity interaction Z-score: -0.204 ± 0.038
[2]; [15]
  promoter activity interaction Z-score: 0.0474 ± 0.091
[2]; [16]
  promoter activity interaction Z-score: -0.151 ± 0.15
[2]; [17]
  promoter activity interaction Z-score: -0.00444 ± 0.34
[2]; [18]
  promoter activity interaction Z-score: -0.417 ± 0.16
[2]; [19]
  promoter activity interaction Z-score: 0.0188 ± 0.37
[2]; [20]
  promoter activity interaction Z-score: 0.0457 ± 0.14
[2]; [21]
  promoter activity interaction Z-score: -0.043 ± 0.02
[2]; [22]
  promoter activity interaction Z-score: -0.135 ± 0.14
[3]; [7]
  promoter activity interaction Z-score: -0.0829 ± 0.54
[3]; [8]
  promoter activity interaction Z-score: -1.35 ± 0.34
[3]; [9]
  promoter activity interaction Z-score: -0.822 ± 0.25
[3]; [10]
  promoter activity interaction Z-score: -0.433 ± 0.063
[3]; [11]
  promoter activity interaction Z-score: -0.415 ± 0.064
[3]; [12]
  promoter activity interaction Z-score: -1.08 ± 0.24
[3]; [13]
  promoter activity interaction Z-score: -0.634 ± 0.12
[3]; [14]
  promoter activity interaction Z-score: -0.567 ± 0.14
[3]; [15]
  promoter activity interaction Z-score: -0.476 ± 0.17
[3]; [16]
  promoter activity interaction Z-score: -1.71 ± 0.16
[3]; [17]
  promoter activity interaction Z-score: -0.778 ± 0.1
[3]; [18]
  promoter activity interaction Z-score: -1.09 ± 0.28
[3]; [19]
  promoter activity interaction Z-score: -0.342 ± 0.011
[3]; [20]
  promoter activity interaction Z-score: -0.966 ± 0.094
[3]; [21]
  promoter activity interaction Z-score: -0.486 ± 0.29
[3]; [22]
  promoter activity interaction Z-score: -0.548 ± 0.51
[4]; [7]
  promoter activity interaction Z-score: 0.172 ± 0.75
[4]; [8]
  promoter activity interaction Z-score: -0.36 ± 0.095
[4]; [9]
  promoter activity interaction Z-score: 0.172 ± 1.4
[4]; [10]
  promoter activity interaction Z-score: -0.316 ± 0.4
[4]; [11]
  promoter activity interaction Z-score: 0.097 ± 0.42
[4]; [12]
  promoter activity interaction Z-score: -1.12 ± 0.12
[4]; [13]
  promoter activity interaction Z-score: -0.276 ± 0.084
[4]; [14]
  promoter activity interaction Z-score: -0.113 ± 0.51
[4]; [15]
  promoter activity interaction Z-score: -0.241 ± 0.27
[4]; [16]
  promoter activity interaction Z-score: -0.584 ± 0.63
[4]; [17]
  promoter activity interaction Z-score: 0.349 ± 1.6
[4]; [18]
  promoter activity interaction Z-score: -0.312 ± 0.18
[4]; [19]
  promoter activity interaction Z-score: 1.83 ± 1.8
[4]; [20]
  promoter activity interaction Z-score: 0.000795 ± 0.15
[4]; [21]
  promoter activity interaction Z-score: 0.186 ± 0.23
[4]; [22]
  promoter activity interaction Z-score: 0.201 ± 0.43
[5]; [7]
  promoter activity interaction Z-score: 0.109 ± 0.15
[5]; [8]
  promoter activity interaction Z-score: -0.193 ± 0.12
[5]; [9]
  promoter activity interaction Z-score: 0.0591 ± 0.33
[5]; [10]
  promoter activity interaction Z-score: -0.222 ± 0.045
[5]; [11]
  promoter activity interaction Z-score: -0.168 ± 0.034
[5]; [12]
  promoter activity interaction Z-score: -0.0932 ± 0.073
[5]; [13]
  promoter activity interaction Z-score: 0.0518 ± 0.4
[5]; [14]
  promoter activity interaction Z-score: -0.0694 ± 0.036
[5]; [15]
  promoter activity interaction Z-score: 0.0967 ± 0.17
[5]; [16]
  promoter activity interaction Z-score: -0.245 ± 0.091
[5]; [17]
  promoter activity interaction Z-score: 0.0476 ± 0.29
[5]; [18]
  promoter activity interaction Z-score: -0.421 ± 0.13
[5]; [19]
  promoter activity interaction Z-score: -0.0465 ± 0.24
[5]; [20]
  promoter activity interaction Z-score: -0.324 ± 0.079
[5]; [21]
  promoter activity interaction Z-score: -0.0385 ± 0.2
[5]; [22]
  promoter activity interaction Z-score: -0.403 ± 0.12
[6]; [7]
  promoter activity interaction Z-score: 0.553 ± 0.54
[6]; [8]
  promoter activity interaction Z-score: 0.188 ± 1.3
[6]; [9]
  promoter activity interaction Z-score: 0.472 ± 2.8
[6]; [10]
  promoter activity interaction Z-score: -0.947 ± 0.95
[6]; [11]
  promoter activity interaction Z-score: 0.236 ± 0.38
[6]; [12]
  promoter activity interaction Z-score: -0.452 ± 0.27
[6]; [13]
  promoter activity interaction Z-score: -0.598 ± 1.4
[6]; [14]
  promoter activity interaction Z-score: -0.521 ± 0.018
[6]; [15]
  promoter activity interaction Z-score: 0.515 ± 0.49
[6]; [16]
  promoter activity interaction Z-score: -0.357 ± 0.42
[6]; [17]
  promoter activity interaction Z-score: -0.0523 ± 0.77
[6]; [18]
  promoter activity interaction Z-score: 0.108 ± 1.1
[6]; [19]
  promoter activity interaction Z-score: 0.274 ± 0.22
[6]; [20]
  promoter activity interaction Z-score: 0.331 ± 2.3
[6]; [21]
  promoter activity interaction Z-score: -0.437 ± 0.62
[6]; [22]
  promoter activity interaction Z-score: -0.524 ± 0.86
